7 molecules from PubChem BioAssay (NCATS) can be followed below.

The target of experiment [1] is Lysosomal acid glucosylceramidase (Homo sapiens) (UniProt P04062). The experiment in a line: Glucocerebrosidase-p2 (AID 348; in the data active = potency below about 10 µM; note: potency is the fitted concentration of half-maximal effect). The settings on record: purified GBA, blue fluorogenic substrate, 40 min. Put shortly: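 Normal human glucocerebrosidase (0.2 nM) with blue fluorogenic substrate (80 uM final) in citrate/phosphate pH 5.9 with 10mM sodium taurocholate, 0.01% tween-20; 40 min RT, NaOH/glycine stop; fluorescence Ex 365/Em 440; AC50 from a titration from 0.6 nM upwards.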

Experiment [2] in a line: AP1 Signaling Pathway (AID 357).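 Note: ME-180 reporter cells stimulated with EGF at its EC50 level; % is set by controls: 0 for no effect and ±100 for the full control effect.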 The settings on record: ME-180 AP-1-bla reporter, EGF-induced, beta-lactamase ratio, 5 h; at 7.69 µM (top of the series) unless noted. Put shortly:
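AP-1-bla ME-180 cells, Opti-MEM + 0.5% dialyzed FBS, plated overnight 37 °C. Cpd titration + EC50 EGF, 5 h 37 °C. CCF4 2.5 h RT; ex 405, em 460/530 ratio → %activity, AC50.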

Experiment [3] is described as follows: NFAT Signaling Pathway (AID 444).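 Note: carbachol stimulus at about its EC50 of 1 µM final; % is set by controls: 0 for no effect and ±100 for the full control effect.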 The settings on record: Jurkat NFAT-bla M1, carbachol, beta-lactamase ratio, 5 h; at 7.69 µM (top of the series) unless noted. Put shortly: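 Read-out: CCF4 FRET ratio (460 nm/530 nm) after 1 h RT dye loading, used for %activity and AC50 from titration series. Cells: Jurkat NFAT-β-lactamase/M1 line, treated with compound plus 1 uM carbachol for 5 h, 37 °C.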

Experiment [4] is described as follows: Stat Signaling Pathway (AID 446).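 Note: ME-180 cervical cancer cells given 40 pM IL-6 alongside compound; SIE-controlled beta-lactamase reporter measured as 460/530 nm FRET emission ratio; % is set by controls: 0 for no effect and ±100 for the full control effect.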 The settings on record: ME-180 (cervical carcinoma) SIE beta-lactamase reporter, IL-6 stimulated, 5 h; at 7.69 µM (top of the series) unless noted. Put shortly: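 FRET read-out (405 nm excitation, 460/530 nm emission) of a beta-lactamase reporter under a STAT-inducible element in ME-180 cervical carcinoma cells. Cells with compound receive 40 pM IL-6 for 5 h. Values are normalised to AC90 stimulation and AC90 JAK-inhibitor controls.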

Experiment [5] concerns the target Glucocorticoid receptor (Homo sapiens) (UniProt P04150). In words: GR-EFC Redistribution (AID 451; calls by dose curve; note: potency is the fitted concentration of half-maximal effect). Conditions: CHO-K1 GR-EFC translocation, beta-gal luminescence, 2 h. Put shortly: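 Translocation of GR-ED fusion to nuclear EA restores b-gal, read by luminescence after 1 h room-temperature detection. Engineered CHO-K1 biosensor cells, 1,000/well, exposed 2 h at 37 C to titrations up to 46 uM final.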

For experiment [6], the target named is Mitogen-activated protein kinase 10 (Mus musculus) (UniProt Q61831). The experiment in a line: JNK3 AlphaScreen Assay (AID 530).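 Note: kinase came from lysate of stimulated human HepG2 cells; signal reports phosphorylation of biotinylated GST-cJun 1-79 at Ser73 with 10 µM ATP; % is set by controls: 0 for no effect and ±100 for the full control effect.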 Conditions: JNK3 lysate, c-Jun phosphorylation; series mostly up to 57.1 µM. Put shortly:
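Kinase buffer: 20 mM Tris-HCl pH 7.6, 10 mM MgCl2, 1 mM DTT, 0.1 mM Na3VO4, 0.01% Tween-20; ATP 10 uM. Substrate biotin-GST-cJun(1-79), enzyme from activated HepG2 lysates. Detection by Ser73 phospho-antibody AlphaScreen.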
For orientation: Alpha assays give light when donor and acceptor beads are brought close together.

For experiment [7], the target named is 3',5'-cyclic-AMP phosphodiesterase 4B (Homo sapiens) (UniProt Q07343). The experiment in a line: qHTS Assay for Inhibitors of PDE-IV (AID 607; active = well fitted activation curve with a large enough effect in the main read-out, with a control signal flat, not every such curve was filed as active; note: % of control where 0% means no effect). Conditions: HEK293 ACTOne CNG channel cells, membrane potential fluorescence; series mostly up to 22.9 µM. Put shortly:
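Cell-based read-out of cAMP via a modified cyclic nucleotide-gated channel and membrane potential dye (535/590 nm) in HEK293 cells expressing PDE4 endogenously. Compounds tested up to 22.9 uM final; 100 uM RO 20-1724 reference.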
On the technique in general: Quantitative high-throughput screening tests each substance at several concentrations.

Experiment [8] is described as follows: qHTS Assay for Lipid Storage Modulators (AID 1519; calls by dose curve). The settings on record: Drosophila S3 cells, BODIPY lipid droplet/cell ratio, laser cytometry, cells loaded with oleic acid; for activity change, negative = inhibition: at 57.5 µM (top of the series). Put shortly: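 Cells seeded at 5,000 per well were treated with compounds over a concentration series and loaded with oleic acid (400 uM, as added). Lipid droplet fluorescence (488 nm excitation, 500-530 nm channel) was read by laser-scanning cytometry and normalized to 20 uM Triacsin C.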

Experiment [9] in a line: Primary qHTS for small molecule stabilizers of the endoplasmic reticulum resident proteome: Secreted ER Calcium Modulated Protein (SERCaMP) assay (AID 1508630; active = well fitted curve in the direction sought with a large enough effect; an effect the other way counts as inactive or inconclusive; note: % is set by controls: 0 for no effect and ±100 for the full control effect). Conditions: SH-SY5Y GLuc-SERCaMP (Gaussia luciferase released on ER calcium loss) secretion, thapsigargin, luminescence; series mostly up to 38.4 µM. Put shortly:
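The SH-SY5Y reporter protocol was run at 3 concentrations up to 38.3 uM (primary) or 11 concentrations (follow-up): 16 h compound, 100 nM thapsigargin for 4 h, then extracellular luciferase luminescence.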

Experiment [10] has as its target Cytochrome P450 3A4 (Homo sapiens) (UniProt P08684). In words: qHTS Assay for Activators of Cytochrome P450 3A4 (AID 885; active = well fitted curve in the direction sought with a large enough effect; an effect the other way counts as inactive or inconclusive; note: nearly all actives have a fitted effect of over 65% in size). Conditions: recombinant CYP3A4, Luciferin-PPXE luminescence, 60 min; series mostly up to 57.1 µM. Put shortly: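 Luminescent readout of luciferin formed from 25 uM Luciferin-PPXE (KM level) by 20 nM CYP3A4 in 200 mM KPO4, with 60 min NADPH-driven reaction at room temperature after 10 min compound exposure. Ketoconazole (57 uM) defined 100% inhibition.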

Setting [11] is: measured here: cell count channel max response.
Where [12] appears, read: measured here: lipid channel max response.

Records with an inconclusive call do not appear. Active and inactive are the calls of the source. Unless noted, calls come from the whole dose curve; as a rule, active = well fitted curve in either direction with a large enough effect (not every such curve was filed as active); inconclusive = small, poorly fitted or top-dose-only effect, or another doubt; inactive = flat fitted curve, though single readings scatter. Some results are limits rather than exact numbers.

Sequence of Lysosomal acid glucosylceramidase (Homo sapiens) (P04062 whole entry, looked up): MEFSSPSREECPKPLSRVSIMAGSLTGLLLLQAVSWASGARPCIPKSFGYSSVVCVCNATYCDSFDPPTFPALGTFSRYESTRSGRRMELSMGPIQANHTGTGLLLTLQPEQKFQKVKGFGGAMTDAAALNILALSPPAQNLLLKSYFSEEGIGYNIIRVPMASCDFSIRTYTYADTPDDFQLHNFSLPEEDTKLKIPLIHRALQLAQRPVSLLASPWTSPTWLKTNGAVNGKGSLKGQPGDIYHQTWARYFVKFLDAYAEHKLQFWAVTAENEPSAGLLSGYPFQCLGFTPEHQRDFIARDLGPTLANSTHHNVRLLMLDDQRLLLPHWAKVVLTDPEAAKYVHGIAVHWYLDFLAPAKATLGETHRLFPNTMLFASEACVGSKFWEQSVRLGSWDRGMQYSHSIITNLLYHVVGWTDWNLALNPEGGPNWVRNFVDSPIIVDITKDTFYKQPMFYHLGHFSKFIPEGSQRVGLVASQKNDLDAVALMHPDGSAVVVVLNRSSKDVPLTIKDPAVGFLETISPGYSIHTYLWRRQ
Sequence of 3',5'-cyclic-AMP phosphodiesterase 4B (Homo sapiens) (Q07343 whole entry, looked up): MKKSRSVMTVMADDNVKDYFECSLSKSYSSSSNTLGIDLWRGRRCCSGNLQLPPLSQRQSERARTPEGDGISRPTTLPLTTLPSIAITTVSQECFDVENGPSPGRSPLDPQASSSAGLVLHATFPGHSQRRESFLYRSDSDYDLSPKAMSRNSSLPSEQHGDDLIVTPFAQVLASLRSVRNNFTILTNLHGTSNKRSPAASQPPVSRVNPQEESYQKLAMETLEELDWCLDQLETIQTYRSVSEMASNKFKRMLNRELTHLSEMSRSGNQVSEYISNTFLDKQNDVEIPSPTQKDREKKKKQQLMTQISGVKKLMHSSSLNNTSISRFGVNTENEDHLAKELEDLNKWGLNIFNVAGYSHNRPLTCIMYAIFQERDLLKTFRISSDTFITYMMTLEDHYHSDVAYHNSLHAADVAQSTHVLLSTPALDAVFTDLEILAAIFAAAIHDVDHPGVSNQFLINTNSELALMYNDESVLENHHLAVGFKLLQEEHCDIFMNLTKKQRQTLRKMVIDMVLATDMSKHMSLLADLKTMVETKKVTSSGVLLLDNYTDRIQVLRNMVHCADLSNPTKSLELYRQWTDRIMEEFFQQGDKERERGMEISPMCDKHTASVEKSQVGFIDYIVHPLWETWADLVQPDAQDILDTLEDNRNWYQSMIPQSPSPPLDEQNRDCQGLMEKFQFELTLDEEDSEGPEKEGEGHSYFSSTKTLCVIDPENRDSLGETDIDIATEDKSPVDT
Sequence of Glucocorticoid receptor (Homo sapiens) (P04150 whole entry, looked up, the tested form may be a part): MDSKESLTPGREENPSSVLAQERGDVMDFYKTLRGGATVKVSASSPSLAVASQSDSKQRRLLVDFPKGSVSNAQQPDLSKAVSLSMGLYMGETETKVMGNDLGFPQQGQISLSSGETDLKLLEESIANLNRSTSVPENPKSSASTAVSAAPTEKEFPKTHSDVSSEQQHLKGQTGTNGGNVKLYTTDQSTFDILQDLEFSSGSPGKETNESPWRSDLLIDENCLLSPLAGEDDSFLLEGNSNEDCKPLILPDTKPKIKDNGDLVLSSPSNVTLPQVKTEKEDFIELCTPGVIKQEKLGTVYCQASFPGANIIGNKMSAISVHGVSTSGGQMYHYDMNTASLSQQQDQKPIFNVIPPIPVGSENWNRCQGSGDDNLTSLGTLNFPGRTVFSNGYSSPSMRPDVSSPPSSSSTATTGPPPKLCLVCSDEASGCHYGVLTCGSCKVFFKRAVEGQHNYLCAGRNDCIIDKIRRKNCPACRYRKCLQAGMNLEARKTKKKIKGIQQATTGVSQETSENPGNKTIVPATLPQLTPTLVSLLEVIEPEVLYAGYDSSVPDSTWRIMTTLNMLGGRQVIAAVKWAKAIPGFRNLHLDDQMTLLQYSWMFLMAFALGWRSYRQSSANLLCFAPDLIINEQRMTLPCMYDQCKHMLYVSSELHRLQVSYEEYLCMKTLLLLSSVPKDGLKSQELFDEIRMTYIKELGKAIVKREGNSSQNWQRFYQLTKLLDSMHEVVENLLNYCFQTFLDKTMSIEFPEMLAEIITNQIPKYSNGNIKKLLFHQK
Sequence of Cytochrome P450 3A4 (Homo sapiens) (P08684 whole entry, looked up): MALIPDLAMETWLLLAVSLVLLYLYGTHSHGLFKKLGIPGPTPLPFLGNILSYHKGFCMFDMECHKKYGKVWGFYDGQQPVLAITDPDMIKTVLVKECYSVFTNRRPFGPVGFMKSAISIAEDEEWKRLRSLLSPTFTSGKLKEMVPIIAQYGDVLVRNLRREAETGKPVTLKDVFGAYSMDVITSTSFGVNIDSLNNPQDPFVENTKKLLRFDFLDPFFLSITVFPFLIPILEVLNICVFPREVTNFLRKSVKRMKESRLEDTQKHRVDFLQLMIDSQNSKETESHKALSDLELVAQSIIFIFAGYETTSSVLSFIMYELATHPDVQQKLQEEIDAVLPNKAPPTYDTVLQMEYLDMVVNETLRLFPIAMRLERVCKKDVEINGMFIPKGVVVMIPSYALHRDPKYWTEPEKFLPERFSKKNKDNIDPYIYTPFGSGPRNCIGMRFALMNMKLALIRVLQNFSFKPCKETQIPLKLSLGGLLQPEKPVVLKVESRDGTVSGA

Turning to `CS(=O)(=O)N1CCC[C@@]2(CCN(Cc3ccc(C#N)cc3)C2)C1`, the Potency in [1] is > 11.4 µM (inactive); in experiment [5] it was > 46 µM (inactive). Also, the activity change, negative = inhibition in [2] is 10.7% (inactive); in experiment [3], -5.85% (inactive); in experiment [8], 1.64% (inactive). Also, the activity, negative = inhibition in experiment [4] is -6.21% (inactive). Moreover, the Potency entry in experiment [6] and in [7] was “inactive” in each case. The max response is -0.832% in experiment [8] (setting [11]) and -0.755% in experiment [8] (setting [12]). In addition, the result in [9] was inactive.
For the molecule `CS(=O)(=O)N1CCC2(CCN(c3ccccn3)CC2)CC1`, the Potency is > 11.4 µM (inactive) in experiment [1] and > 46 µM (inactive) in experiment [5]. In addition, the activity change, negative = inhibition was -5.04% (inactive) in experiment [2], -12.8% (inactive) in experiment [3] and 6.49% (inactive) in [8]. Also, the activity, negative = inhibition in experiment [4] is -2.94% (inactive). The Potency entry in experiment [6] and in experiment [7] was “inactive” each time. The max response in [8] (setting [11]) amounted to 5.01%; in experiment [8] (setting [12]) it was 13.9%. For the same molecule, the outcome in experiment [9] was inactive.
In the case of `CS(=O)(=O)N1CCC2(CCCN(c3cccc(-c4ccccc4)c3)C2)CC1`, the Potency in experiment [1] is > 11.4 µM (inactive); in [5], > 46 µM (inactive). Besides, the results for the activity change, negative = inhibition in experiment [2], in experiment [3] and in [8] were -13.4% (inactive), 0.269% (inactive) and -12% (inactive), respectively. The activity, negative = inhibition in experiment [4] was -0.955% (inactive). The Potency entry in [6] and in experiment [7] was “inactive” in each case. Moreover, the max response was 12.1% in [8] (setting [11]) and -3.01% in experiment [8] (setting [12]). The result in [9] was inactive.
As to `O=C(c1csnn1)N1CCC[C@@]2(CCN(C(c3ccccc3)c3ccccc3)C2)C1`, the Potency in experiment [1] is > 11.4 µM (inactive); in [5] it was > 46 µM (inactive). For the same molecule, the figures for the activity change, negative = inhibition in experiment [2], in experiment [3] and in experiment [8] were 8.26% (inactive), 29.4% (inactive) and -19.7% (inactive), respectively. Moreover, the activity, negative = inhibition in experiment [4] is 26.4% (inactive). The Potency result in experiment [6] and in experiment [7] was “inactive” each time. Moreover, the max response in experiment [8] (setting [11]) was -5.14%; in experiment [8] (setting [12]), -20.5%. In addition, the result in [9] was inactive.
Take `CS(=O)(=O)N1CCC2(CC1)CN(Cc1ccccc1)C2`: the results for the Potency in experiment [1] and in experiment [5] were > 11.4 µM (inactive) and > 46 µM (inactive), respectively. For the same molecule, the values for the activity change, negative = inhibition in [2], in [3] and in experiment [8] were -4.28% (inactive), -8.71% (inactive) and 3.83% (inactive), respectively. In addition, the activity, negative = inhibition in [4] was -7.57% (inactive). Besides, the Potency entry in experiment [6] and in [7] was “inactive” throughout. Also, the results for the max response in experiment [8] (setting [11]) and in experiment [8] (setting [12]) were 6.73% and 15%, respectively. In addition, the outcome in experiment [9] was inactive.
In the case of `CC(=O)N1CCC2(CCCN(Cc3cc(C(F)(F)F)cc(C(F)(F)F)c3)C2)CC1`, the Potency was > 11.4 µM (inactive) in experiment [1] and > 46 µM (inactive) in experiment [5]. Further, the activity change, negative = inhibition in experiment [2] was 7.77% (inactive); in experiment [3], 23.8% (inactive); in experiment [8], 4.05% (inactive). The activity, negative = inhibition in experiment [4] was -2.82% (inactive). The Potency result in experiment [6], in experiment [7] and in experiment [10] was “inactive” in each case. The max response worked out at 1.79% in experiment [8] (setting [11]) and 9.32% in experiment [8] (setting [12]). Further, the result in experiment [9] was inactive.
For `O=S(=O)(c1ccccc1)N1CCC2(CCN(c3ccc(-c4ccccc4)cc3)CC2)CC1`, the Potency in [1] is > 11.4 µM (inactive); in experiment [5] it was > 46 µM (inactive). For the same molecule, the activity change, negative = inhibition in [2] is 1.76% (inactive); in experiment [3], 11.9% (inactive); in [8] it was 5.32% (inactive). For the same molecule, the activity, negative = inhibition in experiment [4] is -10.3% (inactive). Moreover, the Potency result in experiment [6], in experiment [7] and in experiment [10] was “inactive” in each case. For the same molecule, the max response turned out to be 18.6% in experiment [8] (setting [11]) and 22.9% in experiment [8] (setting [12]). Moreover, the result in [9] was inactive.
